For part of these data: Results with a measured potency or affinity are listed apart. Active and inactive are the calls of the source.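 How the source made its calls, unless noted: active means primary screen hit whose fluorescence ratio, in both repeats, exceeds the weak agonist control mean by 3 SD; inactive means the rest.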
Key:
[1] = test system: TRPC4 beta (transient receptor potential cation channel C4), mouse; assay: activators of mouse TRPC4 channel, confirmation, cell-based, Fluo4 calcium, HEK293 TRPC4beta/mu-opioid, duplicates, 10 µM (AID 2426;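 active means fluorescence ratio normalized to control raised more than 50% in primary screen plus both repeat runs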); conditions: Fluo4 calcium fluorescence, at 10 µM; stronger effect = higher value
[2] = test system: transient receptor potential cation channel C4 beta (TRPC4), mouse; assay: activators of mouse TRPC4 channel, confirmation, cell-based, second round, Fluo4, HEK293 TRPC4beta/mu-opioid, 1 µM (AID 2461;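 active means primary screen active and over 50% activation in each of two duplicate runs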); conditions: Fluo4 calcium fluorescence, at 1 µM; stronger effect = higher value
[3] = test system: TRPC4 (transient receptor potential cation channel C4 beta), mouse; assay: positive allosteric modulators of mouse TRPC4, confirmation, cell-based, second round, Fluo-4, HEK293 TRPC4beta/mu-opioid, 1 µM (AID 2554); conditions: DAMGO EC20, Fluo-4 calcium flux, at 1 µM; stronger effect = higher value
[4] = test system: TRPC4 beta (transient receptor potential cation channel C4), mouse; assay: positive allosteric modulators of mouse TRPC4, confirmation, cell-based, Fluo-4, HEK293 TRPC4beta/mu-opioid (AID 2555;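 active means primary screen hit whose calcium fluorescence ratio, in both repeats, exceeds the weak agonist control mean by 3 SD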); conditions: DAMGO EC20, Fluo-4 calcium flux, at 10 µM; stronger effect = higher value
[5] = biological target: Short transient receptor potential channel 4 (Mus musculus) (UniProt Q9QUQ5); assay: inhibitors of mouse TRPC4 channel, confirmation, cell-based, Fluo4, HEK293 TRPC4beta/mu-opioid (AID 2636;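 active means calcium signal cut by more than 3 SD below the full-agonist control yet still positive, in both repeats and the earlier primary screen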); conditions: DAMGO, Fluo4 calcium flux, at 10 µM; stronger effect = higher value
Chain of Short transient receptor potential channel 4 (Mus musculus) (Q9QUQ5 whole entry, looked up): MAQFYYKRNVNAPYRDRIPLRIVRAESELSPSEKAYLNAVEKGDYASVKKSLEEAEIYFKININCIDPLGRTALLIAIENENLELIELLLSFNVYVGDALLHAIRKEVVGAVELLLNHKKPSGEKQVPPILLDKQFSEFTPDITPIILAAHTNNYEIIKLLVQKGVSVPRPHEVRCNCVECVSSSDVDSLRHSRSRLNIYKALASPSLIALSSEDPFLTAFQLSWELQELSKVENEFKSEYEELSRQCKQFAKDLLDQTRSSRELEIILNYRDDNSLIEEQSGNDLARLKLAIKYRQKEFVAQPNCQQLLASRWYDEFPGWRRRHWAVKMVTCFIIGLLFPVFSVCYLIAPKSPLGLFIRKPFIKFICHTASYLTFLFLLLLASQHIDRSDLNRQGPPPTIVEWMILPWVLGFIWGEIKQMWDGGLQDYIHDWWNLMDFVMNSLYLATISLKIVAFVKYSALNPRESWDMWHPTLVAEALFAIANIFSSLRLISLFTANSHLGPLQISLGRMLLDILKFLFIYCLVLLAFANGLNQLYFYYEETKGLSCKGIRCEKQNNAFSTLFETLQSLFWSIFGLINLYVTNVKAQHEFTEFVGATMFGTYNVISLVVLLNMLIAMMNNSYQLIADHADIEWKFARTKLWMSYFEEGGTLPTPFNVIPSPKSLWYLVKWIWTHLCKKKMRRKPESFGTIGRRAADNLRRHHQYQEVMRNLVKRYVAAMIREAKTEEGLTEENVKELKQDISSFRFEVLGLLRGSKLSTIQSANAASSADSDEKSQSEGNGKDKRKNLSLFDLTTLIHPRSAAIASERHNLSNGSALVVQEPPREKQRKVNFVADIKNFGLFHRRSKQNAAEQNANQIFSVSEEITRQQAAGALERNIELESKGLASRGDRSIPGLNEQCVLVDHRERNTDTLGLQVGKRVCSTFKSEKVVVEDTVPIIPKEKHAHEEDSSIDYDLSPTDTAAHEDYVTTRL

[6] = biological target: Short transient receptor potential channel 4 (Mus musculus) (UniProt Q9QUQ5); assay: inhibitors of mouse TRPC4 channel, confirmation, cell-based, second round, Fluo4, HEK293 TRPC4beta/mu-opioid, 1 µM (AID 2637;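 active means calcium signal ratio cut to more than 3 SD under the fully stimulated control mean yet still positive, in both repeats and the primary screen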;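 on inhibition: percent of integrated ratio relative to wells lacking test compound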); conditions: Fluo4 calcium flux, DAMGO, at 1 µM; stronger effect = higher value
[7] = biological target: Short transient receptor potential channel 4 (Mus musculus) (UniProt Q9QUQ5); assay: mouse TRPC4 channel activators, dose response, cell-based, HEK293 TRPC4/mu-opioid, Fluo-4 calcium (AID 434937;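 active means primary screen activator hit with a dose response curve and TRPC4 channel activation at any tested dose; inactive means no activation, no dose response, or not a primary hit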); conditions: HEK293 TRPC4 cells, Fluo-4 calcium fluorescence ratio; series mostly up to 20 µM
[8] = biological target: Short transient receptor potential channel 4 (Mus musculus) (UniProt Q9QUQ5); assay: TRPC4 positive allosteric modulators, dose response, cell-based, HEK293 TRPC4/mu-opioid, Fluo-4 calcium, EC20 DAMGO (AID 434941;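 active means earlier screen potentiator hit that boosts the TRPC4 ion channel at some dose, with a dose response; inactive means no potentiation, no dose response, or not a prior hit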;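 further: calcium entry triggered by an EC20 dose of DAMGO at the co-expressed mu-opioid receptor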); conditions: HEK293 TRPC4/mu-opioid cells, Fluo-4 calcium fluorescence; series mostly up to 20 µM
[9] = biological target: Short transient receptor potential channel 6 (Mus musculus) (UniProt Q61143); assay: inhibition of mouse TRPC6 channel, confirmation, selectivity assay for TRPC4 inhibitor project, cell-based, HEK293, membrane potential dye, duplicate (AID 434948;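 active means active in primary screen and both duplicates, each dropping signal beyond three positive-control SD with fluorescence still positive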); conditions: HEK293 TRPC6, membrane potential dye fluorescence, at 10 µM, stimulated with maximal-effect acetylcholine; stronger effect = higher value
Chain of Short transient receptor potential channel 6 (Mus musculus) (Q61143 whole entry, looked up): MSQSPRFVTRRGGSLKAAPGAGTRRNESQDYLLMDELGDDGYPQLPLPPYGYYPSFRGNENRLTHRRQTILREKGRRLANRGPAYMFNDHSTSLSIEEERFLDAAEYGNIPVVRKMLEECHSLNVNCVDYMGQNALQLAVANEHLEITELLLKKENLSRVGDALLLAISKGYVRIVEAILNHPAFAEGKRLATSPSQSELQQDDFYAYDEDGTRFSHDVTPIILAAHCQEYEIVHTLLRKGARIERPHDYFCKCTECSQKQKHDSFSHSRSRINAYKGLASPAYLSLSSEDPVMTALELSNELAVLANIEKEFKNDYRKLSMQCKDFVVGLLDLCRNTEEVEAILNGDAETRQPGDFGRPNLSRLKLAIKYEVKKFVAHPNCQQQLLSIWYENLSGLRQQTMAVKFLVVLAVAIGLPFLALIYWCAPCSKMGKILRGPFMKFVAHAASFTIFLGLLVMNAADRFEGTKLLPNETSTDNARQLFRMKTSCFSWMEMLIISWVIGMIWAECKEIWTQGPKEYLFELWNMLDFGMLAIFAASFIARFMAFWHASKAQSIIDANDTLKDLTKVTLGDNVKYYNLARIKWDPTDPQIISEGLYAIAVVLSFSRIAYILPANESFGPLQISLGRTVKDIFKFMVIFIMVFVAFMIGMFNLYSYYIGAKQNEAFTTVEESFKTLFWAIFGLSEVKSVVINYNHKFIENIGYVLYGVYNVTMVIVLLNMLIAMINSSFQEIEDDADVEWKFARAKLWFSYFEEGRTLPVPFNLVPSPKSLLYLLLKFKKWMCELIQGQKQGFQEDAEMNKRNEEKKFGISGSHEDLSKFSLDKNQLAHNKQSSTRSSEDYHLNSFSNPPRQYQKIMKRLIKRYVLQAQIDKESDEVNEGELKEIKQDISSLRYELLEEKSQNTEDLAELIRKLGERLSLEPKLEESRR

[10] = biological target: Short transient receptor potential channel 6 (Mus musculus) (UniProt Q61143); assay: activation of mouse TRPC6 channel, confirmation, selectivity assay for TRPC4 activator project, cell-based, HEK293, membrane potential dye, duplicate (AID 434950;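 active means membrane potential signal rise above negative control mean plus 3 SD in both duplicates, also active in the earlier TRPC4 screen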); conditions: HEK293 TRPC6, membrane potential fluorescence, at 10 µM; stronger effect = higher value
[11] = biological target: Short transient receptor potential channel 6 (Mus musculus) (UniProt Q61143); assay: TRPC6 potentiation by TRPC4 potentiator hits, confirmation, selectivity assay for TRPC4 potentiator project, HEK293 cells, membrane potential dye, duplicate (AID 434952;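 active means compound raising the membrane signal above positive-control mean plus 3 SD in both repeats, and a primary screen hit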); conditions: HEK293 TRPC6, membrane potential dye fluorescence, at 10 µM, maximal acetylcholine added after compound; stronger effect = higher value
[12] = biological target: Short transient receptor potential channel 4 (Mus musculus) (UniProt Q9QUQ5); assay: calcium flux activators in TRPC4/5HT1a cells, counter-screen for TRPC4 activator project, cell-based, second counter screen, HEK293 TRPC4/5HT1a, Fluo-4 (AID 434977;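 active means calcium signal rise above buffer-control mean plus 5 SD in both duplicates, and also a hit in the primary screen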); conditions: Fluo-4 calcium flux, at 10 µM; stronger effect = higher value
[13] = calcium flux inhibitors in TRPC4/5HT1a cells, confirmation, counter-screen for TRPC4 inhibitor project, cell-based, second counter screen, HEK293 TRPC4/5HT1a, Fluo-4 (AID 434978;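 active means primary screen active whose calcium signal fell more than 3 SD beyond the full-serotonin control mean in both duplicate plates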); conditions: Fluo-4 calcium flux, at 10 µM, serotonin added to trigger calcium flux; stronger effect = higher value
[14] = test system: TRPC4 (mouse), co-expressed with 5HT1a in HEK293; assay: calcium flux potentiators in TRPC4/5HT1a cells, confirmation, counter-screen for TRPC4 potentiator project, cell-based, second counter screen, HEK293 TRPC4/5HT1a, Fluo-4 (AID 434979;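 active means signal rise over 3 SD above mean of control wells given weak agonist, in both repeats and first screen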); conditions: Fluo-4 calcium flux, at 10 µM, serotonin added at its EC20 dose; stronger effect = higher value
[15] = calcium flux activation in mu-opioid HEK293 cells, confirmation, counter-screen for TRPC4 activator project, cell-based, HEK293 mu-opioid receptor line (AID 449723;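 active means hit in primary screen, with calcium signal over 5 SD above buffer well mean in both duplicates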;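 further: counter screen cells carry the mu-opioid receptor alone and lack TRPC4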); conditions: Fluo-4 calcium fluorescence, at 10 µM; stronger effect = higher value
[16] = calcium flux enhancement in mu-opioid HEK293 cells, confirmation, counter-screen for TRPC4 allosteric potentiator project, cell-based, HEK293 mu-opioid receptor line (AID 449724;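 active means calcium signal rise more than 3 SD above the low-dose agonist control mean, in both duplicate plates and the primary screen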); conditions: Fluo-4 calcium flux, at 10 µM, compound added before EC20 DAMGO stimulus; stronger effect = higher value

Measured: inhibition

c1ccc(COC(CN2CCCCCC2)CN2CCCCCC2)cc1
inactive: [1] | [2] | [3] | [4] | [6] | [7] | [8] | [9] | [10] | [11] | [12] | [14] | [15] | [16]
active: [5] 93% | [13] 31.1%

O=C(NCCCN1CCN(c2cccc(Cl)c2)CC1)C1CCC(=O)N1Cc1ccccc1Cl (stereo not given)
active: [5] 90% | [6] 52% | [13] 35.9%
inactive: [1] | [2] | [3] | [4] | [7] | [8] | [9] | [10] | [11] | [12] | [14] | [15] | [16]

CNCc1c(OCc2ccccc2)ccc2ccccc12
active: [5] 92% | [9] 46% | [13] 34.9%
inactive: [1] | [2] | [3] | [4] | [6] | [7] | [8] | [10] | [11] | [12] | [14] | [15] | [16]

Cc1ccc(CSc2nc(-c3ccccc3)c(C#N)c(=O)[nH]2)cc1
inactive: [1] | [2] | [3] | [4] | [5] | [7] | [8] | [9] | [10] | [11] | [12] | [14] | [15] | [16]
active: [6] 49% | [13] 12%

COc1cccc(N2CC(O)=C(c3nc4ccccc4c(=O)[nH]3)C2=N)c1
active: [5] 74% | [6] 47% | [13] 37.5%
inactive: [1] | [2] | [3] | [4] | [7] | [8] | [9] | [10] | [11] | [12] | [14] | [15] | [16]

OCc1ccccc1CNCc1ccccc1
active: [5] 95% | [6] 52% | [13] 18.7%
inactive: [1] | [2] | [3] | [4] | [7] | [8] | [9] | [10] | [11] | [12] | [14] | [15] | [16]

COC(=O)c1ccc(Nc2cc(C)nc3ccccc23)cc1
active: [5] 98% | [9] 50% | [13] 19.9%
inactive: [1] | [2] | [3] | [4] | [6] | [7] | [8] | [10] | [11] | [12] | [14] | [15] | [16]

CCOCCCNCc1cc(Br)ccc1OCc1ccccc1
active: [5] 94% | [6] 49% | [9] 28% | [13] 16.2%
inactive: [1] | [2] | [3] | [4] | [7] | [8] | [10] | [11] | [12] | [14] | [15] | [16]

O=[N+]([O-])c1cccc(N(CC(O)CN2CCCC2)S(=O)(=O)c2ccccc2)c1 (stereo not given)
active: [5] 101%
inactive: [1] | [2] | [3] | [4] | [6] | [7] | [8] | [9] | [10] | [11] | [12] | [13] | [14] | [15] | [16]

OCC1(CCc2ccccc2)CCN(Cc2ccc3nsnc3c2)CC1
inactive: [1] | [2] | [3] | [4] | [6] | [7] | [8] | [9] | [10] | [11] | [12] | [13] | [14] | [15] | [16]
active: [5] 83%

COc1ccc(/C=C2/SC(=S)N(CCCC(=O)Nc3ccccc3C(=O)O)C2=O)cc1
inactive: [1] | [2] | [3] | [4] | [7] | [8] | [9] | [10] | [11] | [12] | [14] | [15] | [16]
active: [5] 81% | [6] 48% | [13] 36.7%

COc1ccc(Sc2nc(-c3ccccc3)ncc2C(=O)O)cc1
active: [5] 48% | [13] 45.5%
inactive: [1] | [2] | [3] | [4] | [6] | [7] | [8] | [9] | [10] | [11] | [12] | [14] | [15] | [16]

O=C(Nc1ccc(F)cc1)N1CCN2C(=O)c3ccccc3C12c1ccccc1 (stereo not given)
inactive: [1] | [2] | [3] | [4] | [6] | [7] | [8] | [9] | [10] | [11] | [12] | [13] | [14] | [15] | [16]
active: [5] 68%

OC1(c2cccs2)CN(c2ccc(Cl)cc2)C2=[N+]1CCCC2 (stereo not given)
inactive: [1] | [2] | [3] | [4] | [6] | [7] | [8] | [9] | [10] | [11] | [12] | [14] | [15] | [16]
active: [5] 72% | [13] 35.1%

Fc1ccc(CN2CCC(Cc3ccccc3)CC2)cc1F
inactive: [1] | [2] | [3] | [4] | [6] | [7] | [8] | [9] | [10] | [11] | [12] | [14] | [15] | [16]
active: [5] 89% | [13] 25.9%

Reference: PubChem BioAssay
